Assay results: PubChem BioAssay
The source made the active and inactive calls.

Experiments:
[1] = tested on: Plasmodium falciparum Sir2 (PF13_0152, Sir2A); test: pfSir2 binders on small-molecule microarrays, primary screen, biochemical, small-molecule microarray, 635 nm fluorescence (AID 1098); settings: small-molecule microarray binding, fluorescence 635 nm; higher = more signal;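 note: score merges spot fluorescence intensity with its signal-to-noise ratio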
[2] = small-molecule microarray binders of probe aDKK1, primary screen, biochemical, biotinylated probe, 635/667 nm fluorescence (AID 1099); settings: higher = more signal;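 note: score merges 667nm spot fluorescence with signal to noise across triplicate slides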
[3] = small-molecule microarray binders of probe aCHRDL2, primary screen, biochemical, biotinylated probe, 635/667 nm fluorescence (AID 1100); settings: higher = more signal
[4] = splicing luciferase reporter signal modulators, primary screen, spliceosome inhibition project, cell-based, HEK293, splice +/- reporter (AID 1101); settings: luminescence, 24 h, higher = more signal, called active from +8 up or from −8 down;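 note: HEK293 cells carrying a splicing-competent luciferase reporter gene; test concentration not given here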
[5] = molecular target: Fibroblast growth factor 10 (Homo sapiens) (UniProt O15520); test: FGF10 binders on small-molecule microarrays, primary screen, biochemical, small-molecule microarray, 635 nm fluorescence (AID 1102); settings: FGF10 binding, fluorescence 635 nm, higher = more signal
Sequence of Fibroblast growth factor 10 (Homo sapiens) (O15520 whole entry, looked up): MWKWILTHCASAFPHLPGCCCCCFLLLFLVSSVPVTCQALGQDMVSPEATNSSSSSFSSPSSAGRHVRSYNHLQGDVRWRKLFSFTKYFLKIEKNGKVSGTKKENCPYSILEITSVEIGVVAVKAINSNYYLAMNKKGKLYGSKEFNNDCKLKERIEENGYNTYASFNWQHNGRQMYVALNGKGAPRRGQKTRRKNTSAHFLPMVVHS

[6] = tested on: glycogen synthase kinase-3 (GSK3A per assay name; protocol says GSK3B); test: GSK3 binders on small-molecule microarrays, primary screen, biochemical, small-molecule microarray, 635 nm fluorescence, GSK3A (AID 1103); settings: small-molecule microarray binding, fluorescence 635 nm; higher = more signal; note: the record names both GSK3A and GSK3B
[7] = molecular target: Epidermal growth factor receptor (Homo sapiens) (UniProt P00533); test: EGFR binders on small-molecule microarrays, primary screen, biochemical, small-molecule microarray, 635 nm fluorescence (AID 1104); settings: EGFR binding, higher = more signal;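 note: score merges 667 nm emission intensity with spot signal to noise over triplicate slides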
Sequence of Epidermal growth factor receptor (Homo sapiens) (P00533 whole entry, looked up): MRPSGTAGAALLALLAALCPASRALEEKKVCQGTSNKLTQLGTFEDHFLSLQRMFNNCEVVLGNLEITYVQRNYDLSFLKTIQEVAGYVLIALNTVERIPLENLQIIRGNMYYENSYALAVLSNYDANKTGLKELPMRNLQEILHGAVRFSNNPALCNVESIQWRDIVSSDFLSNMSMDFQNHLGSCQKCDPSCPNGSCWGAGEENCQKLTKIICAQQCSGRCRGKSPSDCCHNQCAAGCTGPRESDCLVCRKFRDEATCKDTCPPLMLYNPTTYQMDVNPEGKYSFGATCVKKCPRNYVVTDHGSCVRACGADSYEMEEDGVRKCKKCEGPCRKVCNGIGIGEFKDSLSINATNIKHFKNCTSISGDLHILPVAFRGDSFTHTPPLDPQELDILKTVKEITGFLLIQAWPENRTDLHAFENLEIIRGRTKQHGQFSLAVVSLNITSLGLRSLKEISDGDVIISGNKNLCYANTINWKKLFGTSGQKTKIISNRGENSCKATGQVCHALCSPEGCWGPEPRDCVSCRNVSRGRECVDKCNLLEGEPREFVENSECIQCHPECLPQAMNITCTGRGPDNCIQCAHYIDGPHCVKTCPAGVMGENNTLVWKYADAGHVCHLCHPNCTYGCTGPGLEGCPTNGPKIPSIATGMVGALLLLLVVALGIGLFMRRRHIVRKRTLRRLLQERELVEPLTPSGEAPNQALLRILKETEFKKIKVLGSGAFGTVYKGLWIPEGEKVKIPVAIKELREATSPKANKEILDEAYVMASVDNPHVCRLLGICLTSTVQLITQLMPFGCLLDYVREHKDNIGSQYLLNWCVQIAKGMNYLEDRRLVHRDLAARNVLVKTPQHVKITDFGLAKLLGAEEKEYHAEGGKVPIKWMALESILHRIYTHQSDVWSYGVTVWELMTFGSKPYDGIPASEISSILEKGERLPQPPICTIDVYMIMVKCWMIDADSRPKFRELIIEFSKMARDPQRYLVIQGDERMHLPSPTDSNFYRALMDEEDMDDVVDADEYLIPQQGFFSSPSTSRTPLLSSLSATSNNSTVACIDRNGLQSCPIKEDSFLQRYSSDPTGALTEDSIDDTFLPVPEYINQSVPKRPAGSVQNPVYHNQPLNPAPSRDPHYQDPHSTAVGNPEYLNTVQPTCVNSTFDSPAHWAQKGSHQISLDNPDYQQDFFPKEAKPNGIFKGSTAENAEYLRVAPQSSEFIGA

[8] = molecular target: Follistatin-related protein 3 (Homo sapiens) (UniProt O95633); test: FSTL3 binders on small-molecule microarrays, primary screen, biochemical, small-molecule microarray, 635 nm fluorescence (AID 1105); settings: FSTL3 binding, higher = more signal;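 note: score merges emission near 667 nm and signal to noise per printed spot across three slides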
Sequence of Follistatin-related protein 3 (Homo sapiens) (O95633 whole entry, looked up): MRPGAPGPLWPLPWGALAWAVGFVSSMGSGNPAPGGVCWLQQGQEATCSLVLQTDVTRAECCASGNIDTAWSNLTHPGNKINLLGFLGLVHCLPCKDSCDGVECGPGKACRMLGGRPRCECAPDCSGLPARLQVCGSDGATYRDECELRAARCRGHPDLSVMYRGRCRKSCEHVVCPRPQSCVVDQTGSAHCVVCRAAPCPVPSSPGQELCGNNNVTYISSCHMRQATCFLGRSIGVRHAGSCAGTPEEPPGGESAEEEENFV

[9] = molecular target: Dickkopf-related protein 1 (Homo sapiens) (UniProt O94907); test: DKK1 binders on small-molecule microarrays, primary screen, biochemical, small-molecule microarray, 635 nm fluorescence scan (AID 1106); settings: DKK1 binding, higher = more signal;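 note: score merges emission near 667 nm with signal to noise over three replicate slides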
Sequence of Dickkopf-related protein 1 (Homo sapiens) (O94907 whole entry, looked up): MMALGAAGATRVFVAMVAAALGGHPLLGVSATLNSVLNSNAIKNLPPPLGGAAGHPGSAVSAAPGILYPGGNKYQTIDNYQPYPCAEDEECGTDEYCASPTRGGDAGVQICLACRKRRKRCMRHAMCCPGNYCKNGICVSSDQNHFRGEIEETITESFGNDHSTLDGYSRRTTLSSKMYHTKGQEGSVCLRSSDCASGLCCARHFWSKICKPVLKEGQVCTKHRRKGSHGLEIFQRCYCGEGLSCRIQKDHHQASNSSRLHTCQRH

[10] = tested on: Inhibin beta A chain (activin A); test: INHBA (activin A) binders on microarrays, primary screen, biochemical, small-molecule microarray, 635 nm fluorescence scan (AID 1107); settings: small-molecule microarray binding, higher = more signal;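 note: mouse activin A protein probed at 4.33 µg/mL on printed slides; score merges bound-protein fluorescence near 667 nm with spot signal-to-noise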
[11] = tested on: Human papillomavirus type 1a protein E7 (residues 44-93); test: HPV1a E7 fragment binders on microarrays, primary screen, biochemical, small-molecule microarray, residues 44-93, 635 nm fluorescence (AID 1108); settings: small-molecule microarray binding, fluorescence 635 nm; higher = more signal;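 note: E7 fragment applied at 1 µg/mL in TBST for 1 h at 4 C; score combines spot fluorescence with its signal to noise ratio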
[12] = modulators of HCV replicon luciferase signal, primary screen, HCV replication inhibitor project, Huh7 cells, luciferase reporter (AID 1109); settings: 48 h, higher = more signal;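 note: huh7 hepatoma cells harbouring a luciferase neomycin HCV replicon reporter; luciferase luminescence as measure of HCV replicon replication; test concentration not given here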
[13] = molecular target: Left-right determination factor 2 (Homo sapiens) (UniProt O00292); test: LEFTY2 binders on small-molecule microarrays, primary screen, biochemical, small-molecule microarray, 635 nm fluorescence scan (AID 1110); settings: LEFTY2 binding, higher = more signal
Sequence of Left-right determination factor 2 (Homo sapiens) (O00292 whole entry, looked up): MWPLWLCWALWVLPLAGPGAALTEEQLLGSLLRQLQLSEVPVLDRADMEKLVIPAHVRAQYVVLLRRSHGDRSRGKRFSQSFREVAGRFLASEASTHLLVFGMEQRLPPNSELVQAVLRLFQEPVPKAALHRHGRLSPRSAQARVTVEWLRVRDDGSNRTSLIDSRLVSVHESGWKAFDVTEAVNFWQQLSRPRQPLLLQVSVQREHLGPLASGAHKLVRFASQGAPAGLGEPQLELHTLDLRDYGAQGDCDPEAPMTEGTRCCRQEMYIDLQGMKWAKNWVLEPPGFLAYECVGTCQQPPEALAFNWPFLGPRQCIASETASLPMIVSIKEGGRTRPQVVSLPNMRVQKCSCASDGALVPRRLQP

[14] = molecular target: Calmodulin-1 (Homo sapiens) (UniProt P0DP23); test: CALM1 binders on microarrays, EGTA buffer, profiling panel, biochemical, small-molecule microarray, Cy5-labelled CALM1 (AID 1111); settings: Cy5-CALM1 binding fluorescence, higher = more signal;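 note: labelled calmodulin applied in Tris saline Tween buffer holding calcium plus EGTA and DTT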
[15] = molecular target: Calmodulin-1 (Homo sapiens) (UniProt P0DP23); test: calcium-bound CALM1 binders on microarrays, profiling panel, artefact control for SMM control-protein annotation, biochemical, small-molecule microarray, Cy5-labelled CALM1, plus calcium (AID 1112); settings: Cy5-CALM1 binding fluorescence, higher = more signal;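 note: score merges spot fluorescence with signal to noise from triplicate slides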
[16] = small-molecule microarray binders of probe aWnt5a, primary screen, biochemical, biotinylated probe, 635/667 nm fluorescence (AID 1113); settings: higher = more signal;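 note: score merges 667 nm fluorescence intensity with signal-to-noise per printed feature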
[17] = small-molecule microarray binders of probe aShh, primary screen, biochemical, biotinylated probe, 635/667 nm fluorescence (AID 1114); settings: higher = more signal;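 note: probe is biotin-labelled aShh protein from a stem cell growth factor screen; measures binding of labelled protein to compounds printed on the slide; score merges feature fluorescence at 667 nm with signal-to-noise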
[18] = small-molecule microarray binders of probe aNog, primary screen, biochemical, biotinylated probe, 635/667 nm fluorescence (AID 1115); settings: higher = more signal;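 note: probe is biotinylated aNog protein used at 0.15 µg/mL for 1 h at 4 C; z-score combines 667 nm fluorescence of each spot with its signal to noise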
[19] = molecular target: Torsin-1A-interacting protein 1 (Homo sapiens) (UniProt Q5JTV8); test: LAP1 binders from COS7 cell lysate, primary screen, small-molecule microarray, 635/667 nm fluorescence (AID 1116); settings: COS7-hLAP1 lysate binding, 635 nm fluorescence, higher = more signal
Sequence of Torsin-1A-interacting protein 1 (Homo sapiens) (Q5JTV8 whole entry, looked up): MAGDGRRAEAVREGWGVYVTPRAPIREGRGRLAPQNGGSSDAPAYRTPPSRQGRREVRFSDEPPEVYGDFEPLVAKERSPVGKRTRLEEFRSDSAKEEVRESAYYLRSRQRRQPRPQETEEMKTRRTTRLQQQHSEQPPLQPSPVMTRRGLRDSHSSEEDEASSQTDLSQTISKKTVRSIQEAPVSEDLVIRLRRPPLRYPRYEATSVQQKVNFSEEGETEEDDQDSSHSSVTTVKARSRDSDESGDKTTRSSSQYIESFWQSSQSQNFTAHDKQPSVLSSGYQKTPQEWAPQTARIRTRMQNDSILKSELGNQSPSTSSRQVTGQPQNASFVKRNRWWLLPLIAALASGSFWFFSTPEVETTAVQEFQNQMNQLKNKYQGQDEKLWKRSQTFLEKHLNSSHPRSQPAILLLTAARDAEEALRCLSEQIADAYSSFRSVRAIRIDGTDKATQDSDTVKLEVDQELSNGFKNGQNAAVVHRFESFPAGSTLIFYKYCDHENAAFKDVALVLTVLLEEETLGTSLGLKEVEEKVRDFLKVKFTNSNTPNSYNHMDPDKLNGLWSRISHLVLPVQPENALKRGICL

[20] = molecular target: Alpha-bungarotoxin (Bungarus multicinctus) (UniProt P60615); test: alpha-bungarotoxin binders on microarray, profiling panel, artefact control for SMM control protein annotation, biochemical, small-molecule microarray, Alexa647 label, 635/667 nm fluorescence (AID 1117); settings: alpha-BTX-A647 binding fluorescence, higher = more signal
Sequence of Alpha-bungarotoxin (Bungarus multicinctus) (P60615 whole entry, looked up): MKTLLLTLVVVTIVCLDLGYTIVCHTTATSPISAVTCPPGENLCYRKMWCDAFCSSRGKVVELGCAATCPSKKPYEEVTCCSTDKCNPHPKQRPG

Row | SMILES | composite z-score [1] | composite z-score [2] | composite z-score [3] | z-score [4] | composite z-score [5] | composite z-score [6] | composite z-score [7] | composite z-score [8] | composite z-score [9] | composite z-score [10] | composite z-score [11] | z-score [12] | composite z-score [13] | composite z-score [14] | composite z-score [15] | composite z-score [16] | composite z-score [17] | composite z-score [18] | composite z-score [19] | composite z-score [20]
1 | N#Cc1ccc(NN2C(C(O)c3cccs3)C=CC3C(=O)N(c4ccccc4)C(=O)C32)cc1 (stereo not given) | 0.15 | -0.0705 | -0.25 | -0.626 (inactive) | 1.18 | 0.349 | 0.55 | 0.642 | -0.271 | 0.207 | 0.809 | -0.0582 | 0.268 | 0.41 | 0.314 | 0.0709 | -0.0977 | 1.43 | 1.52 | 0.122
2 | CCCCCN1CC=CC23O[C@@H]4/C=C\CCCOC(=O)C4[C@H]2C(=O)N(CCCCCCO)[C@@H]3C1=O (stereo not given in full) | 1.43 | -0.231 | 0.139 | -3.07 (inactive) | -0.894 | 0.233 | -0.0633 | -0.0242 | -1.22 | 1.26 | -0.0348 | -0.857 | -0.545 | -0.758 | -0.0227 | -0.154 | -0.0035 | -0.237 | 1.09 | -0.752
3 | CC(C)(C)OC(=O)CC[C@@]1(C(=O)O)N=C(c2ccc(OCCCO)cc2)O[C@@H]1c1ccccc1N=[N+]=[N-] | 1.67 | 1.16 | 1.36 | -0.66 (inactive) | 0.991 | 0.357 | -0.288 | -0.153 | -0.169 | 1.33 | 0.884 | 2.94 | -0.486 | 1.64 | 1.07 | 0.0711 | 0.309 | 0.58 | 1.06 | 1.15
4 | [N-]=[N+]=NCc1ccccc1C[C@]1(C(=O)NCCN2CCOCC2)N=C(c2ccc(OCCCO)cc2)O[C@H]1c1ccccc1N=[N+]=[N-] | 0.8 | 0.838 | 1.11 | -0.947 (inactive) | 0.636 | 1.15 | 0.294 | 0.504 | -0.233 | 0.819 | 0.927 | -1.76 | 0.391 | 1.2 | 0.655 | 0.0903 | 0.21 | 1.73 | 1.51 | 0.919
5 | COc1ccc(CCNC(=O)[C@@]2(c3ccc([N+](=O)[O-])cc3)CC(=O)N(CC34CC5CC(CC(C5)C3)C4)[C@@H]2c2ccc(CO)cc2)cc1 | 1.06 | 1.38 | 0.764 | 0.539 (inactive) | 0.76 | 1.07 | 0.453 | 1.03 | 0.828 | 0.432 | 1.42 | -3.38 | 0.614 | 0.581 | 0.084 | -0.0202 | 0.2 | -0.0281 | 0.299 | 0.155
6 | CCCCCCc1nc(CCCc2cc3c(c(CCCCCC)n2)[Si](C(C)C)(C(C)C)OC3)cc2c1[Si](C(C)C)(C(C)C)OC2 | -0.432 | -0.33 | -0.138 | 0.775 (inactive) | -0.408 | -0.242 | -0.0687 | -0.176 | 0.279 | 1.49 | -0.893 | -3.46 | -0.116 | -0.63 | -0.0511 | -0.1 | 0.214 | -0.303 | -0.386 | -0.325
